Some test systems named below: SR leukemia; OVCAR-8 ovarian; OVCAR-5 ovarian; OVCAR-4 ovarian; SK-OV-3 ovarian; IGROV1 ovarian; OVCAR-3 ovarian; NCI/ADR-RES ovarian; T-47D breast; BT-549 breast; SW-620 colon; MCF7 breast; HCT-116 colon; HCC-2998 colon; KM12 colon; HS 578T breast; MDA-MB-435 melanoma.
What all share (test): NCI-60 one-dose screen, 48 h (100 = growth as untreated, 0 = no growth, -100 = all killed)
What all share (conditions): 10 µM

About 83,000 compounds went through this panel and 20% of them were active in at least one assay; those are over-represented in the sample as a whole.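 Treatment: one concentration, 48 hours, 96-well format. Scoring: percent growth, with anything below 10 considered active.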 Values without a mark were called inactive. Active and inactive are the calls of the source.

As to `O=C(NNC(=O)c1ccncc1)Nc1ccc([N+](=O)[O-])cc1`, the growth is 91.9% with SR leukemia; 105% in the assay with OVCAR-8 ovarian; 108% with OVCAR-5 ovarian; 108% in the assay on OVCAR-4 ovarian; 104% in the assay on SK-OV-3 ovarian; 120% in the assay with IGROV1 ovarian. The growth in the assay with OVCAR-3 ovarian was 103%; with NCI/ADR-RES ovarian, 96.4%; with T-47D breast it was 90.8%; with BT-549 breast, 121%; with SW-620 colon it was 100%; in the assay with MCF7 breast, 109%. Moreover, the growth in the assay on HCT-116 colon was 110%; in the assay on HCC-2998 colon, 106%; in the assay with KM12 colon it was 104%.

In the case of `Cc1cc(C)c2c(Nc3ncnc4c3sc3nc(C)cc(C)c34)n[nH]c2n1`, the growth in the assay on SR leukemia was 94%; with OVCAR-8 ovarian it was 97.8%; with OVCAR-5 ovarian, 95.2%; with OVCAR-4 ovarian, 86.3%; with SK-OV-3 ovarian, 106%; in the assay on IGROV1 ovarian, 120%. Further, the growth in the assay on OVCAR-3 ovarian is 101%; in the assay on HS 578T breast, 105%; in the assay on NCI/ADR-RES ovarian, 100%; in the assay on T-47D breast, 89.8%; in the assay on BT-549 breast, 101%; in the assay on MDA-MB-435 melanoma, 98.7%. Further, the growth with SW-620 colon was 101%; in the assay on MCF7 breast, 103%; in the assay with HCT-116 colon, 103%; with HCC-2998 colon, 113%; in the assay on KM12 colon, 111%.

As for `CC(=O)O[C@H]1CC[C@@]2(C)[C@@H](CC[C@@H]3[C@@H]2CC[C@]2(C)C=C(C=O)C[C@@H]32)C1`, the growth in the assay with SR leukemia is 2.16% (active); in the assay on OVCAR-8 ovarian it was 24.9%; with OVCAR-5 ovarian, 71.8%; in the assay on OVCAR-4 ovarian, 70.4%; in the assay with SK-OV-3 ovarian, 113%; with OVCAR-3 ovarian, 57.8%. The growth was 105% in the assay with HS 578T breast; 70.5% in the assay with NCI/ADR-RES ovarian; 33.6% in the assay on T-47D breast; 68.5% in the assay on BT-549 breast; 30.1% in the assay on SW-620 colon; 7.05% (active) with MCF7 breast. Further, the growth in the assay with HCT-116 colon was -19.3% (active); in the assay on HCC-2998 colon, 92.5%; with KM12 colon, 107%.

On to `CCOc1nc(-c2ccccc2)cc2c(O)c(C(=O)NC(C)C)[nH]c(=O)c12`, for which the growth with SR leukemia is 94%; in the assay with OVCAR-8 ovarian, 103%; in the assay with OVCAR-5 ovarian, 114%; in the assay on OVCAR-4 ovarian it was 118%; in the assay with SK-OV-3 ovarian, 98.6%; with IGROV1 ovarian, 65.4%. In addition, the growth in the assay on OVCAR-3 ovarian was 100%; in the assay with HS 578T breast, 82.5%; with NCI/ADR-RES ovarian, 96.8%; in the assay with T-47D breast, 97.3%; in the assay with BT-549 breast it was 147%; in the assay on MDA-MB-435 melanoma it was 105%. Besides, the growth with SW-620 colon was 96.1%; with MCF7 breast it was 98.9%; in the assay on HCT-116 colon it was 101%; in the assay on KM12 colon, 106%.

Consider `Nc1ccc(C2=CC(c3ccc(Cl)cc3)N3C=CSC3=N2)cc1` (configuration not stated), for which the growth is -11.5% (active) with SR leukemia; -1.84% (active) with OVCAR-8 ovarian; -66.1% (active) in the assay with OVCAR-5 ovarian; 0.424% (active) in the assay on OVCAR-4 ovarian; -51% (active) with SK-OV-3 ovarian; -88.8% (active) in the assay with IGROV1 ovarian. Besides, the growth is -63.1% (active) in the assay with OVCAR-3 ovarian; 16.8% with HS 578T breast; 31.6% in the assay with NCI/ADR-RES ovarian; -11% (active) in the assay on T-47D breast; -50.7% (active) in the assay on BT-549 breast; -65.7% (active) with MDA-MB-435 melanoma. The growth in the assay on SW-620 colon was -60.5% (active); with MCF7 breast, -32.1% (active); in the assay on HCT-116 colon it was -89.3% (active); in the assay with HCC-2998 colon, -95.7% (active); with KM12 colon, -41.4% (active).

Regarding `CCOC(=O)CNC(=O)Nc1ccc(Oc2ccc(NC(=O)NCC(=O)OCC)cc2)cc1`, the growth with SR leukemia was 94.2%; with OVCAR-8 ovarian, 98.4%; with OVCAR-5 ovarian, 112%; in the assay with OVCAR-4 ovarian, 106%; in the assay on SK-OV-3 ovarian, 104%; with IGROV1 ovarian it was 102%. In addition, the growth in the assay on OVCAR-3 ovarian is 107%; in the assay on HS 578T breast, 101%; in the assay on NCI/ADR-RES ovarian it was 101%; with T-47D breast it was 106%; with BT-549 breast, 111%; in the assay with MDA-MB-435 melanoma, 95.4%. For the same compound, the growth with SW-620 colon was 98%; in the assay on MCF7 breast, 76.4%; in the assay with HCT-116 colon it was 98.1%; in the assay on HCC-2998 colon, 93.3%; in the assay with KM12 colon, 105%.

For the compound `O=C(COc1ccc(Cl)cc1Cl)Oc1coc(CSc2nc3ccccc3s2)cc1=O`, the growth was 98.6% with SR leukemia; 21.3% in the assay with OVCAR-8 ovarian; 116% in the assay with OVCAR-5 ovarian; 99.1% in the assay with OVCAR-4 ovarian; 102% with SK-OV-3 ovarian; 64.3% in the assay on IGROV1 ovarian. Also, the growth was 114% with OVCAR-3 ovarian; -1.61% (active) with HS 578T breast; 104% in the assay with NCI/ADR-RES ovarian; 101% in the assay on T-47D breast; 108% with BT-549 breast; 20.7% with SW-620 colon. Also, the growth with MCF7 breast is 102%; in the assay on HCT-116 colon, 105%; with KM12 colon it was 110%.

On to `COc1ccc(C2=NNC(c3sc(Cl)nc3Cl)C2)cc1` (configuration not stated), for which the growth in the assay on SR leukemia is 2.77% (active); with OVCAR-8 ovarian, 70.3%; with OVCAR-5 ovarian it was 123%; in the assay on OVCAR-4 ovarian it was 80.5%; with SK-OV-3 ovarian it was 90%; with IGROV1 ovarian it was 63.3%. Besides, the growth in the assay on OVCAR-3 ovarian is 61.9%; in the assay with HS 578T breast, 114%; in the assay on NCI/ADR-RES ovarian, 105%; in the assay on T-47D breast it was 27.9%; in the assay with BT-549 breast, 53.3%; with MDA-MB-435 melanoma, 80%. In addition, the growth was 29.1% in the assay on SW-620 colon; 40.8% in the assay with MCF7 breast; 28% in the assay with HCT-116 colon; 72.1% with HCC-2998 colon; 79.5% in the assay on KM12 colon.

As for `CCCCCCCCCCCCc1ccc(C(=O)/C=C/C(=O)O)cc1`, the growth is -28.1% (active) in the assay on SR leukemia; 67.1% in the assay on OVCAR-8 ovarian; 94.1% with OVCAR-5 ovarian; 70.9% in the assay on OVCAR-4 ovarian; 98.6% with SK-OV-3 ovarian; 72.7% in the assay on IGROV1 ovarian. Further, the growth was 47% in the assay on OVCAR-3 ovarian; 93.7% in the assay on HS 578T breast; 100% in the assay with NCI/ADR-RES ovarian; 11.6% in the assay with T-47D breast; 45% in the assay on BT-549 breast; 109% in the assay on MDA-MB-435 melanoma. The growth was -23.1% (active) in the assay with SW-620 colon; -5.2% (active) with MCF7 breast; -61.3% (active) with HCT-116 colon; 76.2% in the assay with HCC-2998 colon; 97.7% with KM12 colon.

With `COc1ccc(C2CC(c3ccc(-c4ccccc4)cc3)=NN2c2ccc(S(N)(=O)=O)cc2)cc1` (configuration not stated), the growth in the assay on SR leukemia was 80%; in the assay on OVCAR-8 ovarian, 70.2%; with OVCAR-5 ovarian, 90%; in the assay on OVCAR-4 ovarian it was 70%; with SK-OV-3 ovarian it was 79.5%; with IGROV1 ovarian, 46.3%. Further, the growth in the assay on OVCAR-3 ovarian is 89.9%; in the assay on HS 578T breast it was 85.5%; in the assay with NCI/ADR-RES ovarian, 60.7%; in the assay with T-47D breast, 52.5%; with BT-549 breast, 98.5%; in the assay with MDA-MB-435 melanoma it was 76%. Also, the growth in the assay with SW-620 colon was 81.1%; with MCF7 breast it was 58.6%; with HCT-116 colon, 56.7%; with KM12 colon, 37.5%.

The values above are taken from PubChem BioAssay (NCI).
